# Test results reported in the supplement of paper PMC6555819.
# Assays:
# Assay in all cases: PBM binding z-score (relative to random genomic background probes); higher = stronger binding; sequences stand for … in GC…GCGATTGACAGCGTAGAATGAAGG
# [1] = test system: PPARg:RXRa DBDmut IVT, anti-RXR (DBD mutation: RXRa K156A/R161A, NR concentration 270 nM, RXRa partner concentration 90 nM)
# How it was run: (§1)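 Random background probes are the reference for binding z-scores. These scores derive from regression-normalized fluorescence on custom Agilent 4×180K protein-binding microarrays incubated 1 h with ligand-free nuclear receptor dimers. Binding was detected with antibodies against each partner (one per run).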
# [2] = test system: PPARg:RXRa IVT, anti-PPARg (NR concentration 270 nM, RXRa partner concentration 90 nM)
# How it was run: as §1
# [3] = test system: PPARg homodimer (NR concentration 180 nM)
# How it was run: as §1
# [4] = test system: PXR:RXRa (NR concentration 270 nM, RXRa partner concentration 90 nM)
# How it was run: as §1
# [5] = test system: PXR homodimer (NR concentration 270 nM)
# How it was run: as §1
# [6] = test system: RARa homodimer (NR concentration 270 nM)
# How it was run: as §1
# [7] = test system: RARb:RXRa (NR concentration 270 nM, RXRa partner concentration 90 nM)
# How it was run: as §1
# [8] = test system: RARb homodimer (NR concentration 270 nM)
# How it was run: as §1
# [9] = test system: RARg:RXRa (NR concentration 270 nM, RXRa partner concentration 90 nM)
# How it was run: as §1
# [10] = test system: RARg homodimer (NR concentration 270 nM)
# How it was run: as §1
# [11] = test system: RXRa DBDmut IVT, anti-RXR (DBD mutation: RXRa K156A/R161A, NR concentration 90 nM)
# How it was run: as §1
# [12] = test system: RXRa homodimer (NR concentration 180 nM)
# How it was run: as §1
# [13] = test system: THRa:RXRa (NR concentration 90 nM, RXRa partner concentration 90 nM)
# How it was run: as §1
# [14] = test system: THRa homodimer (NR concentration 90 nM)
# How it was run: as §1
# [15] = test system: VDR:RXRa (NR concentration 270 nM, RXRa partner concentration 90 nM)
# How it was run: as §1
# [16] = test system: VDR homodimer (NR concentration 270 nM)
# How it was run: as §1
# [17] = test system: RARa:RXR (NR concentration 270 nM, RXRa partner concentration 90 nM)
# How it was run: as §1
Sequence,PBM binding z-score [1],PBM binding z-score [2],PBM binding z-score [3],PBM binding z-score [4],PBM binding z-score [5],PBM binding z-score [6],PBM binding z-score [7],PBM binding z-score [8],PBM binding z-score [9],PBM binding z-score [10],PBM binding z-score [11],PBM binding z-score [12],PBM binding z-score [13],PBM binding z-score [14],PBM binding z-score [15],PBM binding z-score [16],PBM binding z-score [17]
CCGAGTAGGTTACGAGGGCGCATTCAGTGCGAAT,4.97,4.85,-0.00528,0.483,-0.379,-0.752,1.29,0.436,0.647,0.287,-0.122,0.655,0.838,-0.711,0.78,0.0173,–
TCGAGTAGGTTAGGGGGGCATTCAGGGATGAAGA,4.38,5.24,2.84,3.99,3.93,2.35,3.15,2.58,–,2.54,2.58,2.32,3.86,2.28,3.91,3.28,3.47
CCGACTAGGTTACGAGGGGGCATTCAGTGCGAAT,4.63,4.93,1.66,4.6,5.23,0.38,2.02,2.21,2.97,2.26,1.5,1.62,3.52,0.757,–,3.12,2.64
CTATGTAGGTAAAGGGGGTCATTCAGTTTGAAAG,6.89,7.06,3.59,5.82,10.7,1.83,–,3.55,4.43,2.93,2.5,5.6,3.66,1.73,–,6.01,6.13
CCGAGTAGGTTACGGGGGGGCATTCAGTGCGAAT,5.07,5.61,4.19,5.79,7.32,2.21,–,3.09,4.41,4.19,2.7,2.73,4.4,3.04,–,4.76,4.18
CTATGTAGGTTAAGGGGCTCATTCAGTTTGAAAG,7.02,6.52,1.36,0.403,0.167,0.222,0.689,0.464,0.537,0.331,0.357,0.409,0.521,0.0604,–,0.323,0.505
TCGAGTAGGTTACGGTGGCATTCAGGGATGAAGA,3.28,3.56,0.177,-0.0566,-0.975,-0.958,0.864,0.0468,0.487,0.23,-0.239,0.829,0.835,-0.365,–,-0.35,0.611
CTATGTAGGTTAAGGGGGTCAATCAGTTTGAAAG,7.42,7.48,2.63,5.16,7.48,0.971,3.41,3.94,5.13,4.33,1.67,5.67,3.81,1.49,–,4.34,5.23
CTATGTAGGTTAACGGGGTCATTCAGTTTGAAAG,7.65,7.78,2.41,–,12.2,0.661,3.57,4.24,5.11,3.74,3.05,6.78,4.44,2.55,–,7.5,6.06
CTATGTAGGTTAATGGGGTCATTCAGTTTGAAAG,7.34,7.83,3.7,–,13.3,1.57,3.3,3.6,4.72,3.17,3.07,6.2,4.28,3.09,–,7.21,6.66
TCGAGTAGGTTACGTGGGCATTCAGGGATGAAGA,3.11,2.65,-0.0563,-0.044,-0.265,-0.517,0.704,0.175,–,0.607,0.0477,0.631,0.726,-0.426,–,-0.34,0.41
TCGAGTAGGTTGCGGGGGCATTCAGGGATGAAGA,2.02,3.55,1.44,3.09,2.38,0.623,1.91,1.73,2.24,1.59,1.94,1.5,3.75,2.35,–,3.45,2.39
TCAAGTAGGTTACGGGGGCATTCAGGGATGAAGA,6.98,7.48,3.45,3.45,2.97,1.26,–,2.65,3.75,3.05,2.81,3.19,3.8,2.1,4.11,4.17,3.18
TCGAATAGGTTACGGGGGCATTCAGGGATGAAGA,4.48,5.46,2.1,3.82,1.8,1.33,3.33,2.78,4.18,3.02,2.78,3.99,4.29,1.9,–,3.3,3.69
